Results on 16 molecules are retold here after PubChem BioAssay (EPA / NIEHS).

A short description of experiment [1]: TOX21_p53_BLA_p2_viability: Viability Assessment in the Tox21 HCT-116 p53 Agonism Beta-lactamase Assay, Phase 2 (AID 2283591).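 Note: actives lower the ATP signal meaning cytotoxicity.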 The essentials: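 HCT116 p53-bla cells, 4000/well, dosed after 5 h plating (217-fold dilution of DMSO stocks) and incubated 16 h at 37C. Viability taken as cellular ATP by CellTiter-Glo luminescence after 30 min RT; signal loss marks cytotoxicity.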

Experiment [2] deals with Cellular tumor antigen p53 (Homo sapiens) (UniProt P04637). Briefly: TOX21_p53_BLA_p2_ratio: Tox21 HCT-116 p53 Agonism Beta-lactamase Assay, Ratio, Phase 2 (AID 2283592). Put shortly: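 Ratio endpoint: beta-lactamase cleavage of CCF4-AM, blue (460 nm) over green (530 nm). HCT116 reporter line; 16 h treatment, 37C; substrate 2 h RT.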
Sequence of Cellular tumor antigen p53 (Homo sapiens) (P04637 whole entry, looked up): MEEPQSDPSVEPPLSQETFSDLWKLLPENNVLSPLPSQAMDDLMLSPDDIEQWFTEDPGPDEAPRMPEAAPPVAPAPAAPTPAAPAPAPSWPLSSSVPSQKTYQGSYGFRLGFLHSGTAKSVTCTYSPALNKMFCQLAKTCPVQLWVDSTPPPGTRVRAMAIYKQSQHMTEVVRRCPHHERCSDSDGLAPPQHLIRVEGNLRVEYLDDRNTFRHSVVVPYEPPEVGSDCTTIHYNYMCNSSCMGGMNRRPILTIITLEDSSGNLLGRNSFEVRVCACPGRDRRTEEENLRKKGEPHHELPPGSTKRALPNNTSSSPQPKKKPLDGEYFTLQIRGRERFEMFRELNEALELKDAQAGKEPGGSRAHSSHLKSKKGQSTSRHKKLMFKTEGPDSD
The nature of experiment [3]: TOX21_p53_BLA_p4_viability: Viability Assessment in the Tox21 HCT-116 p53 Agonism Beta-lactamase Assay, Phase 4 (AID 2283597).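 Note: hits lower the luminescence signal meaning cytotoxicity.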 Put shortly:
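Cytotoxicity was inferred from loss of CellTiter-Glo luminescence. HCT116 cells had been dosed with compounds after 5 h plating, incubated 16 h at 37C and 5% CO2, and exposed to the CCF4-AM substrate for 2 h.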

Experiment [4] deals with Cellular tumor antigen p53 (Homo sapiens) (UniProt P04637). The experiment is described as follows: TOX21_p53_BLA_p5_ratio: Tox21 HCT-116 p53 Agonism Beta-lactamase Assay, Ratio, Phase 5 (AID 2283599). Put shortly: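 HCT-116 p53-bla cells (4000/well) plated 5 h, dosed with compound (217-fold DMSO dilution) for 16 h at 37 C; CCF4-AM substrate 2 h at room temperature. Activity is the 460/530 nm emission ratio (405 nm excitation), fitted in gain-of-signal direction versus DMSO.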

Experiment [5] in a line: TOX21_p53_BLA_p5_viability: Viability Assessment in the Tox21 HCT-116 p53 Agonism Beta-lactamase Assay, Phase 5 (AID 2283600). The essentials: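 Luciferase-coupled ATP quantitation of cells treated for 16 h (37C, 5% CO2) with test chemicals delivered in DMSO via a 217-fold dilution; 4000 cells/well; reagent incubated 30 min at room temperature before luminescence reading.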

Experiment [6] concerns the target Cellular tumor antigen p53 (Homo sapiens) (UniProt P04637). Briefly: TOX21_p53_BLA_p4_ratio: Tox21 HCT-116 p53 Agonism Beta-lactamase Assay, Ratio, Phase 4 (AID 2283601). The essentials: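 HCT-116 p53 beta-lactamase reporter cells (4000/well) preincubated 5 h, then compound (217-fold dilution of DMSO stock) for 16 h at 37C. CCF4-AM substrate added 2 h at room temperature; 460/530 nm emission ratio fitted upward versus DMSO.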

Experiment [7] in a line: CCTE_Harrill_HTTr_Viability_MCF7: CCTE's 6-hour Cell Viability Assessment for the High-Throughput Transcriptomics (HTTr) Platform, in MCF-7 cells cultured in DMEM + 10% fetal bovine serum, Harrill Lab (AID 2284010; active = hit-call score of the fitted dose curve at least 0.9, where 1 is the maximum; inactive = score below 0.9). The essentials:
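Propidium iodide exclusion, imaged by high-content analysis, gauged viability after a six-hour exposure across eight concentrations. Cells were MCF-7 grown in DMEM with 10% fetal bovine serum; fits run in both directions against DMSO.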

The nature of experiment [8]: CCTE_Harrill_HTTr_Apoptosis_MCF7: CCTE's 6-hour Apoptosis Assessment for the High-Throughput Transcriptomics (HTTr) Platform, in MCF-7 cells cultured in DMEM + 10% fetal bovine serum, Harrill Lab (AID 2284011; active = hit-call score of the fitted dose curve at least 0.9, where 1 is the maximum; inactive = score below 0.9). Put shortly: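 MCF-7 cells in DMEM + 10% fetal bovine serum were exposed to chemicals for 6 hours over an eight-point dilution series. Caspase-3/7 activation was imaged by high content imaging with CellEvent Caspase 3/7 Green; bidirectional fitting used DMSO as baseline.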

For experiment [9], the target named is PGR (gene 5241) (UniProt P06401). Briefly: TOX21_PR_BLA_Followup_Agonist_ratio: Tox21 HEK293 Progesterone Receptor (PR) Agonism Beta-lactamase Follow-Up Assay, Ratio (AID 2283933). The essentials:
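Beta-lactamase reporter readout: ratio of cleaved (ch2) to uncleaved (ch1) substrate after 2 h room-temperature loading, following 16 h compound exposure at 37C. Cells were PR-UAS-bla HEK293T in 2% charcoal-stripped FBS medium. Viability was multiplexed by CellTiter-Glo.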

The target is the same in experiment [10]. Briefly: TOX21_PR_BLA_Followup_Antagonist_ratio: Tox21 HEK293 Progesterone Receptor (PR) Antagonism Beta-lactamase Follow-Up Assay, Ratio (AID 2283934).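 Note: PR-UAS-bla HEK293T cells stimulated with 1 nM R5020 agonist for 16 hr.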 The essentials:
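Readout is the blue/green (ch2/ch1) substrate cleavage ratio after 2 hours at room temperature, following 16 hr co-treatment of PR-bla HEK293T cells with compound and 1nM promegestone. Multiplexed CellTiter-Glo viability flags cytotoxicity; DMSO baseline.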

Experiment [11] is described as follows: TOX21_PR_BLA_Followup_Agonist_viability: Viability Assessment in the Tox21 HEK293 Progesterone Receptor (PR) Agonism Beta-lactamase Follow-Up Assay (AID 2283935).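 Note: signal loss means lower viability so actives are cytotoxic.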 Put shortly: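 Run multiplexed with the beta-lactamase FRET read, this endpoint measures ATP by CellTiter-Glo luminescence (30 min, room temperature). PR-UAS-bla HEK293T cells received compound 6 hr after plating and were then incubated 16 hr at 37C in 2% stripped serum.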

Experiment [12] in a line: TOX21_PR_BLA_Followup_Antagonist_viability: Viability Assessment in the Tox21 HEK293 Progesterone Receptor (PR) Antagonism Beta-lactamase Follow-Up Assay (AID 2283936).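 Note: cells exposed to compound with R5020 agonist for 16 h; hits lower the luminescence signal meaning cytotoxicity.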 The essentials:
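PR-UAS-bla HEK293T cells in medium with 2% charcoal-stripped FBS were treated with compounds plus R5020 for 16 hr at 37C. After the beta-lactamase read, CellTiter-Glo was added to the same wells and luminescence read after 30 min at room temperature.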

The target of experiment [13] is PGR (gene 5241) (UniProt P06401). The experiment is described as follows: TOX21_PR_LUC_Followup_Agonist: Tox21 HEK293 Progesterone Receptor (PR) Agonism Luciferase Follow-Up Assay (AID 2283937; active = hit-call score of the fitted dose curve at least 0.9, where 1 is the maximum; inactive = score below 0.9). The essentials:
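Agonism scored as luciferase induction over DMSO, read by ONE-Glo after 30 min at RT. Compounds were incubated 16 h at 37C on HEK293-PR-A-luc cells (3,000/well, pre-plated 5 h) previously grown 5 days in charcoal-stripped serum.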

Experiment [14] can be described thus: TOX21_PR_LUC_Followup_Agonist_viability: Viability Assessment in the Tox21 HEK293 Progesterone Receptor (PR) Agonism Luciferase Follow-Up Assay (AID 2283941).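 Note: loss of signal means cytotoxicity so actives lower viability.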 The essentials:
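Cytotoxicity counter-readout in the PR-A luciferase reporter line HEK293, with 16 h compound exposure at 37C after cells were cultured in charcoal-stripped serum. Cellular ATP quantified by CellTiter-Glo luminescence.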

Experiment [15] deals with Thyroid hormone receptor alpha (Rattus norvegicus) + Thyroid hormone receptor beta (Rattus norvegicus) (UniProt P18113+P63059). The experiment is described as follows: TOX21_TR_LUC_GH3_Antagonist_Followup: Tox21 GH3 Thyroid Hormone Receptor Antagonism Luciferase Follow-Up Assay (AID 2283942). The essentials:
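Luminescence read-out (ONE-Glo, 30 min at room temperature) in GH3 reporter cells challenged with 1.0 nM T3 final. Compounds ran at 92 uM to 5nM over 15 concentrations for 24 h; DMSO served as negative control and baseline.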

The next experiment deals with THRB (gene 7068) (UniProt P10828). The experiment is described as follows: TOX21_TRB_BLA_Antagonist_Followup_ratio: Tox21 Thyroid Hormone Receptor beta Antagonism Beta-lactamase (BLA) Follow-Up Assay, Ratio (AID 2283958). The essentials:
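Beta-lactamase reporter ratio (460/530 nm, CCF4-AM substrate, 2 h room temperature) was read in TRb-bla HEK293T cells after 18 h compound treatment (11 concentrations, triplicate) at 37C in 2% charcoal-stripped FBS medium. Loss of signal fitted against DMSO.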

In experiment [16] the target is Retinoic acid receptor RXR-alpha (Homo sapiens) (UniProt P19793). The experiment is described as follows: TOX21_TR_RXR_BLA_Antagonist_Followup_ratio: Tox21 Thyroid Hormone Receptor beta Retinoid X Receptor alpha (RXRa) Antagonism Beta-lactamase (BLA) Follow-Up Assay, Ratio (AID 2283972). The essentials:
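RXRa-UAS-bla HEK293T cells in phenol red-free DMEM with 2% charcoal-stripped FBS; compounds at 11 concentrations in triplicate, 16 h at 37C. LiveBLAzer FRET-B/CCF4-AM substrate 2 h at room temperature; read as 460:530 nm ratio versus DMSO.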

Experiment [17] in a line: TOX21_TR_RXR_BLA_Antagonist_Followup_viability: Viability Assessment in the Tox21 Thyroid Hormone Receptor beta Retinoid X Receptor alpha (RXRa) Antagonism Beta-lactamase (BLA) Follow-Up Assay (AID 2283979). The essentials: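 RXRa-bla HEK293T cells (2,500/well, phenol red-free DMEM, 2% charcoal-stripped FBS) were attached 5 h, then exposed to compounds at 11 concentrations in triplicate for 16 h at 37C. Viability measured by CellTiter-Glo ATP luminescence, bidirectional fitting versus DMSO.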

For orientation: AC50 means the concentration giving half of the maximal activity seen.

Results filed as inconclusive are left out. Calls of active or inactive are those of the source. Rule for the calls, unless noted: active = hit-call score of the fitted dose curve at least 0.9, where 1 is the maximum; inconclusive = response in the unintended direction; inactive = score below 0.9.

Sequence of PGR (gene 5241) (P06401 whole entry, looked up): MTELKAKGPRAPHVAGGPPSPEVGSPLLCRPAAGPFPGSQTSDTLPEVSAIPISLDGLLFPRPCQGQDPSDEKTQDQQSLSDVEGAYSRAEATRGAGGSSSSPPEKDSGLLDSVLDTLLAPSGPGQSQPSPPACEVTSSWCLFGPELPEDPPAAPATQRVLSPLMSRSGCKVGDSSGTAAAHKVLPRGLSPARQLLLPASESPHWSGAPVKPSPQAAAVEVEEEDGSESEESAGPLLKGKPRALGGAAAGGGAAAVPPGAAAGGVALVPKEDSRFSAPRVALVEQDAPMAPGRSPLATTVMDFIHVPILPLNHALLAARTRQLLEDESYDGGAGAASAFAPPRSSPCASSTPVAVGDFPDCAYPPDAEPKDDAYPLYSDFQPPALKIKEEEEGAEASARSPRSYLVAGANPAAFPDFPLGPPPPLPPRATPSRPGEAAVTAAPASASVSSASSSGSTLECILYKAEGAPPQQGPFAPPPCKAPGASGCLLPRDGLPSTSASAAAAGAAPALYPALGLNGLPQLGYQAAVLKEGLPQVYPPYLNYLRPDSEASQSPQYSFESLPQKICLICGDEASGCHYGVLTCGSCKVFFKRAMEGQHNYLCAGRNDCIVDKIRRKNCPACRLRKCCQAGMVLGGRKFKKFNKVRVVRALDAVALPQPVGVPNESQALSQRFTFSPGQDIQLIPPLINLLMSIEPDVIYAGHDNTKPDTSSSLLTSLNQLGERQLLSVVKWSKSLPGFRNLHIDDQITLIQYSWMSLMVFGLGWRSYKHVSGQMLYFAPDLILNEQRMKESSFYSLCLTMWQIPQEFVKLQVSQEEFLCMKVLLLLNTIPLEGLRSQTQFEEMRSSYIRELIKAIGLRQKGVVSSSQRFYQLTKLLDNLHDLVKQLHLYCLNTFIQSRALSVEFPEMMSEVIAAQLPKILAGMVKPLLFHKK
Sequence of Retinoic acid receptor RXR-alpha (Homo sapiens) (P19793 whole entry, looked up): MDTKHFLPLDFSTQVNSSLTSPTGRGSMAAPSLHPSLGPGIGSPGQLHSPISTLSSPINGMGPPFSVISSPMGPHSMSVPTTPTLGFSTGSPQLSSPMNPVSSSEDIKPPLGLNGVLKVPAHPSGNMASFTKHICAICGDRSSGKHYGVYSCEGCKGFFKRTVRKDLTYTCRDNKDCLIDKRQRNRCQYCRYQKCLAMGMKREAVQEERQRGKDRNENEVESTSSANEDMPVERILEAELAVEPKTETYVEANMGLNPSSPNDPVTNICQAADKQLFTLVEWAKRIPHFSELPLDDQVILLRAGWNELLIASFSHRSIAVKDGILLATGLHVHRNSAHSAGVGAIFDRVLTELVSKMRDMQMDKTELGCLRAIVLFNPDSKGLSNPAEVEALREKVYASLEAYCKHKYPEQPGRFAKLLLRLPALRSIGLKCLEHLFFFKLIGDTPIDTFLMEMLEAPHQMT
Sequence of THRB (gene 7068) (P10828 whole entry, looked up): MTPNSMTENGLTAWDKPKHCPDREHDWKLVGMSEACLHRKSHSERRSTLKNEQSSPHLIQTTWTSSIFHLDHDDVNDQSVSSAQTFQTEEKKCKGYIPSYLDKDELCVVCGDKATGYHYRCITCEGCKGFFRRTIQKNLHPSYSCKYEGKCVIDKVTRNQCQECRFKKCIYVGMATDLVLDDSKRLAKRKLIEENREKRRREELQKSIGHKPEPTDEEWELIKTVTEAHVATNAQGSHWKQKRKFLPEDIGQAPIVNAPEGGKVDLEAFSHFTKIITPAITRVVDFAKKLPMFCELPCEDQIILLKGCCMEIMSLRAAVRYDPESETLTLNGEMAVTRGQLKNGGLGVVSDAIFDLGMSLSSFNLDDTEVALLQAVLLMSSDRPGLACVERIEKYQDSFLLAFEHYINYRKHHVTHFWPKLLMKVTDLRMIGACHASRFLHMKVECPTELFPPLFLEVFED

In the case of `CN1CCN(CCCN2c3ccccc3Sc3ccc(S(=O)(=O)N(C)C)cc32)CC1`, the molecule was classed as inactive in experiment [1], in experiment [2], in experiment [3], in [4], in experiment [5] and in experiment [6].

`CCOC(=N)CC(=O)OCC`: the result in experiment [1], in experiment [2], in experiment [3], in experiment [7] and in [8] was inactive.

Take `CN(C)CCc1c[nH]c2ccc(C[C@H]3COC(=O)N3)cc12`: the molecule was classed as inactive in [1], in experiment [2], in experiment [4], in [5] and in [6].

`CCCCCCCCCC(=O)N(C)C`: the molecule was called inactive in experiment [1], in experiment [2], in experiment [4] and in experiment [5].

Take `CC(=O)OCC(=O)[C@@]1(O)CC[C@H]2[C@@H]3CCC4=CC(=O)C=C[C@]4(C)[C@@]3(F)[C@@H](O)C[C@@]21C`: the molecule was called inactive (in experiment [1]; in experiment [2]; in [3]; in experiment [5]; in experiment [6]; in the experiment with PGR (gene 5241) [10]). The result in experiment [11], in experiment [12] and in experiment [14] was inactive. The figures for the AC50 with PGR (gene 5241) [9] and in the experiment with PGR (gene 5241) [13] were 16900 nM (active) and 123 nM (active), respectively.

For the molecule `C[C@@H]1CC[C@H]2C(C)(C)[C@H]3C[C@@]12CC[C@@]3(C)O`, the molecule was called inactive in experiment [1], in [2], in experiment [3], in experiment [5] and in [6].

Consider `OC[C@@H](O)C(O)[C@@H](O)CO` (stereo not given in full), for which the result in [1], in [2] and in experiment [4] was inactive.

Consider `CC(=O)SC[C@@H](C)C(=O)N1CCC[C@H]1C(=O)N[C@@H](Cc1ccccc1)C(=O)O`, for which the result in experiment [1], in experiment [2], in experiment [4] and in experiment [5] was inactive.

As for `CCC(C)(C)C`, the call in experiment [1], in experiment [2], in experiment [3] and in [6] was inactive.

Regarding `CC(O)c1ccccc1` (stereo not given), the result in experiment [1], in experiment [2], in experiment [3], in experiment [5] and in experiment [6] was inactive.

In the case of `CN1c2cc(O)c(N=NC(N)=O)cc2CC1S(=O)(=O)O` (stereo not given), the call in experiment [1], in [2] and in [4] was inactive.

As for `C=CCCCCCCCCCCCCCCCC`, the call in experiment [1], in experiment [2], in experiment [3] and in experiment [6] was inactive.

With `C[C@@H]1C\C=C/C=C/C=C/C=C/[C@H](O[C@@H]2O[C@H](C)[C@@H](O)[C@H](N)[C@@H]2O)C[C@@H]2O[C@](O)(C[C@@H](O)C[C@@H]3O[C@@H]3/C=C\C(=O)O1)C[C@H](O)[C@H]2C(=O)O`, the outcome in experiment [1], in [2] and in [4] was inactive.

In the case of `O=P(O)(O)C(O)(Cn1ccnc1)P(=O)(O)O`, the molecule was called inactive in experiment [1], in [2], in experiment [4], in experiment [5] and in experiment [6].

Regarding `COc1ccc(/C=C/C(=O)Nc2ccccc2C(=O)O)cc1OC`, the call (in experiment [1]; in experiment [2]; in experiment [3]; in experiment [5]; in the experiment with THRB (gene 7068); in [16]) was inactive. For the same molecule, the molecule was classed as inactive in experiment [17]. The half-maximal activity concentration (AC50) in experiment [15] was 2700 nM (active).

In the case of `CC1(C)[C@@H]2CC[C@]3(C2)[C@@H]1C(=O)CCC3(C)C`, the outcome in [1], in experiment [2], in experiment [3], in experiment [5] and in experiment [6] was inactive.
